Assay results published in paper PMC7826789 (International Journal of Molecular Sciences, 2021).

tested on: IRAK3; details: Compound Concentration (nM):1000
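Note: KINOMEscan scanMAX binding as percent activity remaining versus control; lower means stronger binding.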

Row | SMILES | Percent Control [%]
1 | COc1ccc2c(-c3ccnc(Nc4cccc(OC(F)(F)F)c4)n3)cnn2n1 [GW810372X] | 80
2 | CCS(=O)(=O)c1ccc(OC)c(Nc2ncc(-c3cccc(OC)c3)o2)c1 [GW580509X] | 100
3 | CC1=C(C(=O)Nc2ccc3[nH]ncc3c2)C(c2ccc3ccccc3c2)CC(=O)N1 (stereo not drawn) [GSK270822A] | 67
4 | COc1cccc(-c2c[nH]c3c(N/N=C/c4ccncc4)ncnc23)c1 [GW814408X] | 76
5 | Cl.O=C(Nc1ccc(Oc2ccc3[nH]c(NC(=O)c4ccco4)nc3c2)cc1)Nc1cc(C(F)(F)F)ccc1F [GW683134A] | 100
6 | COC(=O)Nc1nc2ccc(Oc3ccc(NC(=O)Nc4cc(C(F)(F)F)ccc4F)cc3)cc2s1.Cl [GW693917A] | 100
7 | COc1cc(N2CCN(C(C)C)CC2)ccc1Nc1nc(Nc2ccc(F)cc2C(=O)NC[C@@H](O)CO)c2cc[nH]c2n1 [GSK1392956A] | 86
8 | COc1cc2ncn(-c3cc(O[C@H](C)c4ccccc4Cl)c(C(N)=O)s3)c2cc1OC [GSK237701A] | 70
9 | Cl.c1ccc(Cc2nc3ccc(Nc4ncnc5ccccc45)cc3[nH]2)cc1 [GR269666A] | 100
10 | COc1cc(C)c(N(C)C(=O)CN(C)C)cc1Nc1nc(Nc2cccc(F)c2C(N)=O)c2cc[nH]c2n1 [GSK2219385] | 97
11 | NS(=O)(=O)c1ccc(N/N=C2\C(=O)Nc3ccc(C(=O)NCCc4c[nH]cn4)cc32)cc1 [GW300660X] | 100
12 | CCS(=O)(=O)c1ccc(OC)c(Nc2ncc(-c3cccc(F)c3)o2)c1 [GW621970X] | 100
13 | CN(C)CCNC(=O)Nc1ccc(N(C)c2ccnc(Nc3ccc(CS(C)(=O)=O)cc3)n2)cc1.Cl [GW830900A] | 31
14 | COc1cc(/C=N/Nc2ncnc3[nH]ncc23)ccc1O [GW578748X] | 100
15 | COc1ccc2cc(-c3c(-c4ccncc4)nc(-c4ccc(S(C)(=O)=O)cc4C)n3C)ccc2c1 [SB-633825] | 75
16 | COc1ccc(COc2ccc(Cc3cnc(N)nc3N)cc2OC)cc1 [GW632580X] | 100
17 | COc1cccc(-n2ncc3c(N/N=C/c4ccncc4)ncnc32)c1 [GW784752X] | 0

Row | SMILES | Percent Control [%]
18 | CN(C)c1cc2c(Nc3ccc4c(cnn4Cc4ccccc4)c3)ncnc2cn1 [GW282974X] | 100
19 | Cc1cc(O)cc(C)c1/C=C/c1cncc(C(N)=O)c1 [GW435821X] | 100
20 | NS(=O)(=O)c1ccc(N/N=C2\C(=O)Nc3ccc(-c4cnco4)cc32)cc1 [GW276655] | 100
21 | O=C(Nc1n[nH]c2nc(-c3ccc(O)cc3)c(Br)cc12)C1CC1 [SB-725317] | 100
22 | NS(=O)(=O)c1ccc(Nc2ncc(-c3ccccc3)o2)cc1 [GW572399X] | 100
23 | Cl.O=C(O[C@H]1CN[C@H](C#Cc2cc3ncnc(Nc4ccc5c(cnn5Cc5ccccc5)c4)c3s2)C1)N1CCOCC1 [GSK200398A] | 77
24 | COc1ccccc1-c1cc(/C=C2\C(=O)Nc3ncc(Br)cc32)cc(Br)c1O [GW442130X] | 100
25 | CC1=C(C(=O)Nc2ccc3[nH]ncc3c2)C(c2ccc(Cl)c(Cl)c2)CC(=O)N1 (stereo not drawn) [GSK299115A] | 56
26 | COc1cc2ncnc(Nc3ccc4c(cnn4Cc4ccccc4)c3)c2cc1OC.Cl [GW282449A] | 100
27 | O=C1Nc2ccc(C(=O)c3ccco3)cc2C1=Cc1cc(Cl)c(O)c(Cl)c1 [GW406108X] | 100
28 | CC(C)COC(=O)c1ccc2c(c1)/C(=C/Nc1ccc(S(N)(=O)=O)cc1)C(=O)N2 [GW416981X] | 100
29 | Cl.O=S1CCN(Cc2ccc(-c3ccc4ncnc(Nc5ccc(OCc6ccccc6)c(F)c5)c4c3)o2)CC1 [GW576924A] | 100
30 | CCn1c(-c2nonc2N)nc2c(C#CC(C)(C)O)nc(OCCNC)cc21.Cl [GSK949675] | 100
31 | COc1cc(C=NNc2ncnc3c2cnn3-c2ccccc2)ccc1O [GW513184X] | 28
32 | Cl.O=C(Nc1ccc(Oc2ccc3[nH]c(NC(=O)c4ccccc4)nc3c2)cc1)Nc1cc(C(F)(F)F)ccc1F [GW709042A] | 100
33 | Nc1ncnc2occ(-c3ccc(NC(=O)Nc4cc(C(F)(F)F)ccc4F)cc3)c12 [GW770249X] | 100
